Results reported in PubChem BioAssay AID1259343 (VanderVen Lab, College of Veterinary Medicine, Cornell …, 2017).
Screen size: about 6,200 compounds; about 2,900 (47%) were called active. The set was probably picked from earlier hits. Some of the results follow. Values without a mark were called inactive. No stated cut-off is given here; in the data, active means inhibition above about 50%; inactive means the rest.

Experiment: Mycobacterium tuberculosis growth inhibition, primary screen (AID 1259343)
Conditions: inhibition: at 10 µM, hits give high values; outcome: 10 uM
In the case of `Fc1ccc(C2=NN3C(C2)c2ccccc2OC3c2ccncc2)cc1` (stereo not given), the inhibition is reported as 14%. Compound `CC(C)(C)c1csc(NC(=O)CC2OCCc3ccsc32)n1` (stereo not given) has an inhibition of 22.8%. In the case of `O=S(=O)(c1ccc(Cl)s1)N1CCN(c2ccc(F)cc2)CC1`, the inhibition is reported as -6.71%. In the case of `CN(Cc1nc(-c2ccc(C(F)(F)F)cc2)no1)CC(O)c1ccccc1` (stereo not given), the inhibition is reported as 84.5% (active). `Oc1ccc(Nc2nc3nonc3nc2Nc2cccc(Br)c2)cc1` showed an inhibition of 49.2%. In the case of `CC1CCc2c(sc3nc(-c4ccc(N(C)C)cc4)nc(N4CCNCC4)c23)C1` (stereo not given), the inhibition is reported as 94.9% (active). For `CC(C)c1ccc(/C=N\Nc2ncnc3nc[nH]c23)cc1`, the inhibition was 58.7% (active). For `COC(=O)C(Cc1ccc(OCCn2c(=O)sc3cc(C(=O)c4ccccc4)ccc32)cc1)C(=O)OC`, the inhibition was 51.7% (active). For `CCN(CCn1cccn1)Cc1nc(-c2ccc3c(c2)OCO3)no1`, the inhibition was 90.5% (active). In the case of `Cc1nc(-n2nc(C3CC3)cc2NC(=O)c2cccc(F)c2)[nH]c(=O)c1C`, the inhibition is reported as 100% (active). With `N#Cc1c(C(F)(F)F)cc(=O)n2c1[nH]c1ccccc12` the inhibition was 101% (active). Compound `CS(=O)(=O)c1ccc([C@@H](O)[C@@H](CO)NC(=O)C(Cl)Cl)cc1` has an inhibition of 44.5%. `Cc1nn2c(NCCOCCO)cc(C(C)(C)C)nc2c1-c1ccccc1Cl` gave an inhibition of 19.6%. `Cc1cc(Cl)ccc1Oc1ncccc1C#N` gave an inhibition of 33.1%. Compound `Brc1cnn(Cc2nnc(-c3ccco3)o2)c1` has an inhibition of -27.3%. In the case of `CC(=O)C1=C(C(F)(F)F)N(C)C(=S)N(C)C1c1ccccc1` (stereo not given), the inhibition is reported as 70% (active). For `COCCCNC(=O)CSc1nnc(Nc2ccccc2Cl)s1`, the inhibition was 80.1% (active). `Cc1cccc2c(=O)n(CC(=O)NCCc3cccc(F)c3)cnc12` showed an inhibition of 25.4%. For `O=[N+]([O-])c1c(-n2cccn2)nn(-c2ccccc2)c1C(Cl)Cl`, the inhibition was 101% (active). For `Cc1[nH]ccc2c1[nH]c1cc(=O)ccc12`, the inhibition was 90.6% (active). Work on `COc1ccc(-c2cc(N)ccc2OC(F)F)cc1` yielded an inhibition of 34.9%. Work on `O=C(Cc1cccc(Cl)c1)N1CCOC(COc2ccc3c(c2)CCCC3)C1` (stereo not given) yielded an inhibition of 44%. `CCCCc1oc2ccccc2c1C1NC(=O)c2ccccc2N1` (stereo not given) gave an inhibition of 10.5%. With `CN(C)c1ccc2cc(NC(=O)C3CC(=O)N(C4CCCC4)C3)ccc2n1` (stereo not given) the inhibition was 87.7% (active). For `O=C(C=Cc1ccco1)NC12CC3CC(CC(C3)C1)C2`, the inhibition was 67.6% (active). Work on `CC(C)Cc1nnc(NC(=O)c2cccc(C#N)c2)s1` yielded an inhibition of 20.8%. With `CCOC(=O)C1(CCOc2ccccc2)CCN(Cc2cc3ccccc3[nH]2)CC1` the inhibition was “inactive”. Compound `O=C(Cc1cc(-c2cc3ccccc3o2)on1)NCCc1ccccc1` has an inhibition of 6.56%. `Cc1cccc(C(=O)NC(=NCCN2CCCC2)OCC(C)C)c1` gave an inhibition of 5.15%. In the case of `COC(=O)C1=C(O)C(C(=O)OC)C(c2cccs2)C(C#N)(C#N)C1c1cccs1` (stereo not given), the inhibition is reported as 4.02%. In the case of `CC(C)n1nccc1-c1nnc(NC(=O)c2ccccc2)o1`, the inhibition is reported as 100% (active). For `Cc1cc(C(C)(C)CC(C)(C)C)ccc1OCCOCC[N+](C)(C)Cc1ccccc1`, the inhibition was 87.5% (active). Compound `CNC(=O)C1CCN(C(=O)COc2ccc(Oc3ccc(C)cc3)cc2)CC1` has an inhibition of -12.7%. With `CC(C)(C)c1ccc(C(=O)Nc2nnc(-c3cccnc3)o2)cc1` the inhibition was 97.4% (active). In the case of `Cc1nc(CSc2ccc(C(=O)NNC(=O)c3ccc4c(c3)OCCO4)cc2)cs1`, the inhibition is reported as 95.3% (active). In the case of `COc1ccccc1OCCCCOc1ccccc1Cl`, the inhibition is reported as 67.2% (active). With `Cc1cc(C)cc(NC(=O)CSc2nccn(-c3ccc(F)cc3)c2=O)c1` the inhibition was 48.7%. For `CCc1ccc(CNC(=O)Nc2ccc(C#N)cc2)s1`, the inhibition was 56.1% (active). Work on `COCCn1c(=S)[nH]c2sc3c(c2c1=O)CCC(C)C3` (stereo not given) yielded an inhibition of -21.7%. In the case of `COc1ccc(OCCN2CCN(c3ccc([N+](=O)[O-])cc3)CC2)cc1`, the inhibition is reported as 90.8% (active). In the case of `CCCCOC(=O)c1ccc(N/C=C(\C#N)c2nc(C3CC3)cs2)cc1`, the inhibition is reported as 79.1% (active). With `COc1ccc(C(=O)N(C)c2nnc(C34CC5CC(CC(C5)C3)C4)s2)c(OC)c1` the inhibition was 29.9%. With `CN(Cc1ccc2ccccc2c1)C(=O)COc1ccccc1F` the inhibition was 38.5%. For `Cc1ccc(C(C)C)cc1S(=O)(=O)NCc1ccco1`, the inhibition was -19.8%. In the case of `Cc1ccc(OCC(=O)Nc2cc(-c3ccco3)nn2-c2nc(C)c(C)c(=O)[nH]2)cc1`, the inhibition is reported as 101% (active). For `O=C(O)c1cc(Oc2ccc([N+](=O)[O-])cc2)cc(Oc2ccc([N+](=O)[O-])cc2)c1`, the inhibition was 60.2% (active). In the case of `COc1ccc(-c2nc3ccccc3c(=O)o2)cc1[N+](=O)[O-]`, the inhibition is reported as 83.1% (active). With `CC(C)Cc1noc(Cn2cc(I)cn2)n1` the inhibition was 91.5% (active). With `Nc1ccc(F)cc1-c1nc(CCOc2ccccc2)no1` the inhibition was 74.1% (active). Work on `FC(F)(F)c1cc(Cl)c2nnc(SCCN3CCSCC3)n2c1` yielded an inhibition of -6.99%. `Clc1ccc(C(c2ccc(Cl)cc2)N2CCNCC2)cc1` showed an inhibition of 42.8%. For `COc1ccc(-c2cc(Nc3ccc(NC(=O)OC(C)(C)C)cc3)ncn2)cc1`, the inhibition was 4.04%. With `O=C1N=c2ccccc2=C1N=Nc1nc(O)c(-c2c(O)[nH]c3ccccc23)s1` the inhibition was -14%. Work on `C=CCN=c1scc(-c2ccccc2F)n1N=Cc1ccc2c(c1)OCCO2` yielded an inhibition of 9.72%. With `Cc1cc(C)cc(NC(=O)CSc2ccc(-c3ccncc3)nn2)c1` the inhibition was 84.3% (active). In the case of `Cc1nn2c(-c3ccccc3Cl)cc(C(=O)O)nc2c1-c1ccccc1`, the inhibition is reported as 71.1% (active). Compound `CC(NC(=O)c1ccc(Br)o1)C1CC2CCC1C2` (stereo not given) has an inhibition of 37.7%. `CN(Cc1cc(-c2ccncc2)no1)Cc1ccc(C2CCCCO2)s1` (stereo not given) gave an inhibition of 27.1%. With `Nc1ccc(N=Nc2ccccc2)c(N)n1` the inhibition was 93.8% (active). `O=C(Cn1nnc(-c2ccccc2Cl)n1)Nc1ccc(I)cc1` showed an inhibition of 32.1%. For `CCCCSc1nsc(NC(C)=O)n1`, the inhibition was 71.7% (active). For `COc1ccc2c(=O)c3c(oc2c1)C(=O)N(c1nccs1)C3c1ccccc1` (stereo not given), the inhibition was 11.9%. For `COC(=O)c1ccc(CSc2n[nH]c(=S)s2)o1`, the inhibition was “inactive”. With `O=C(Nc1cccc(OCc2ccccn2)c1)C1CC1` the inhibition was 18.7%. In the case of `CC1OC(=O)[C@@H](C(C)C)NC(=O)C(C(C)C)OC(=O)[C@H](C(C)C)NC(=O)C(C)OC(=O)[C@@H](C(C)C)NC(=O)C(C(C)C)OC(=O)[C@H](C(C)C)NC(=O)C(C)OC(=O)[C@@H](C(C)C)NC(=O)C(C(C)C)OC(=O)[C@H](C(C)C)NC1=O` (stereo not given in full), the inhibition is reported as 101% (active).
